PubChem BioAssay
Unmarked numbers belong to inactive results. Entries that show only a call come without a potency. For some of these results: Potency and affinity values are given separately. Activity calls are given as the source filed them. Unless noted, how the calls were made is not given here.

Legend:
[1] = human hepatoma cell viability loss – ATP luminescence, cytotoxicity control for P. falciparum antimalarial project, primary screen (AID 2303;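 active means inhibition above 50%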); settings: HepG2 viability, 24-48 h, at 10 µM, active compounds read high
[2] = biological target: L-lactate dehydrogenase (Plasmodium falciparum (isolate CDC / Honduras)) (UniProt Q27743); experiment: PfLDH activity inhibition – cell lysate, 3D7 strain, counter-screen for P. falciparum growth inhibition project (AID 2304); settings: P. falciparum 3D7 crude extract, LDH APAD/NBT absorbance; at 2 µM; active compounds read high
L-lactate dehydrogenase (Plasmodium falciparum (isolate CDC / Honduras)), sequence (Q27743 whole entry, looked up): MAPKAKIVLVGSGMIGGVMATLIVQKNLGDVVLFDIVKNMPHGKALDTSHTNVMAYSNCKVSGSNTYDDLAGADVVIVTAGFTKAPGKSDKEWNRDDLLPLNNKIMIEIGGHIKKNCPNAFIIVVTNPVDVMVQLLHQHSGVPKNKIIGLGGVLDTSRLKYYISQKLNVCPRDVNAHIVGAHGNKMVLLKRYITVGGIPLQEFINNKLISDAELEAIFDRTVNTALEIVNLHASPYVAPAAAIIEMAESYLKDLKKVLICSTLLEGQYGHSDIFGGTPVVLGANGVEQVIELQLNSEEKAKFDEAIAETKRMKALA

[3] = inhibition of 3D7 malaria parasite growth – strain 3D7 (AID 2306); settings: P. falciparum 3D7 erythrocytic growth, LDH absorbance, 72 h; at 2 µM; active compounds read high
[4] = biological target: Calcium-dependent protein kinase 1 (Plasmodium falciparum (isolate 3D7)) (UniProt P62344); experiment: PfCDPK1 kinase inhibitors, biochemical, TCAMS library (AID 1159585; cut-off not given, nearly all actives have IC50 up to about 0.98 µM;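 further: inhibitors leave more ATP so luminescence rises with inhibition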); settings: recombinant PfCDPK1, Kinase-Glo ATP depletion luminescence
Calcium-dependent protein kinase 1 (Plasmodium falciparum (isolate 3D7)), sequence (P62344 whole entry, looked up): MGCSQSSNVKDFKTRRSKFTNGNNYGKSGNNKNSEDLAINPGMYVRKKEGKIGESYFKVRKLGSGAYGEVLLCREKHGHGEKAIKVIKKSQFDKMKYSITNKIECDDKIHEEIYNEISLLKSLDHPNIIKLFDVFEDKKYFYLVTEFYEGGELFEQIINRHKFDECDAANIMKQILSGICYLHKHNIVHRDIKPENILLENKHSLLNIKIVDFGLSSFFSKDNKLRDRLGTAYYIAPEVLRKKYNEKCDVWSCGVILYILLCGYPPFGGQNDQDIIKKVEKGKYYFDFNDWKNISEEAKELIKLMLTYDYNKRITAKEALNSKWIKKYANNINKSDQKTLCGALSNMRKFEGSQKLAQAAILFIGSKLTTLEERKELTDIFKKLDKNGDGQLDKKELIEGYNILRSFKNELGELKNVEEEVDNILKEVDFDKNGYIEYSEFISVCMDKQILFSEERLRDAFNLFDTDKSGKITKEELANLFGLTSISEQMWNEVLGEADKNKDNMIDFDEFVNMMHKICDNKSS

[5] = biological target: Plasmodium falciparum protein kinase 6 (PK6, PF3D7_1337100) (UniProt Q8IDW1); experiment: PfPK6 kinase inhibitors, biochemical, TCAMS library (AID 1159586); settings: recombinant PfPK6, Kinase-Glo ATP depletion luminescence
Plasmodium falciparum protein kinase 6 (PK6, PF3D7_1337100), sequence (Q8IDW1 1-305): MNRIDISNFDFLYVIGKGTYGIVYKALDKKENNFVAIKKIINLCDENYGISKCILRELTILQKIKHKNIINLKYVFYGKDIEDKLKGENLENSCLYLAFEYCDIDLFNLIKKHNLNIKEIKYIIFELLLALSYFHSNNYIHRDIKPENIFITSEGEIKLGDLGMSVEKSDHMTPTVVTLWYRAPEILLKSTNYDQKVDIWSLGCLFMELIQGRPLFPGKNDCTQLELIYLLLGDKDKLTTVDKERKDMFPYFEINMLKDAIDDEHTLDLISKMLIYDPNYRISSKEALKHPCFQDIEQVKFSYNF

[6] = biological target: Protein kinase 7 (PK7), Plasmodium falciparum 3D7 (PF3D7_0213400) (UniProt Q7YTF7); experiment: inhibition of Plasmodium PK7 catalytic activity – biochemical, TCAMS antimalarial set, Kinase-Glo luminescence (AID 1159587); settings: recombinant PfPK7, Kinase-Glo ATP depletion luminescence
Protein kinase 7 (PK7), Plasmodium falciparum 3D7 (PF3D7_0213400), sequence (Q7YTF7 1-343): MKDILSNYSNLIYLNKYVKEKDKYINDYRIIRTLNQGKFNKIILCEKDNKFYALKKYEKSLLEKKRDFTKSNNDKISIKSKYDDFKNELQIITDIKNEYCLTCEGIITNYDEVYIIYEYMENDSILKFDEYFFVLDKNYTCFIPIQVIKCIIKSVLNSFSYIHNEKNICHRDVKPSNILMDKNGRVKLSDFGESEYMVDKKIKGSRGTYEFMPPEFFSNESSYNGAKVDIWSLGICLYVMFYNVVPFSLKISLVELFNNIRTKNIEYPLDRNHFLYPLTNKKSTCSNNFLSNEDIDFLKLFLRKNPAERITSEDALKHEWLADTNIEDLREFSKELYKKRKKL

[7] = biological target: Calcium-dependent protein kinase 4 (Plasmodium falciparum (isolate 3D7)) (UniProt Q8IBS5); experiment: PfCDPK4 kinase inhibitors, biochemical, TCAMS library (AID 1159588; cut-off not given, nearly all actives have IC50 up to about 0.91 µM); settings: recombinant PfCDPK4, Kinase-Glo ATP depletion luminescence
Calcium-dependent protein kinase 4 (Plasmodium falciparum (isolate 3D7)), sequence (Q8IBS5 whole entry, looked up): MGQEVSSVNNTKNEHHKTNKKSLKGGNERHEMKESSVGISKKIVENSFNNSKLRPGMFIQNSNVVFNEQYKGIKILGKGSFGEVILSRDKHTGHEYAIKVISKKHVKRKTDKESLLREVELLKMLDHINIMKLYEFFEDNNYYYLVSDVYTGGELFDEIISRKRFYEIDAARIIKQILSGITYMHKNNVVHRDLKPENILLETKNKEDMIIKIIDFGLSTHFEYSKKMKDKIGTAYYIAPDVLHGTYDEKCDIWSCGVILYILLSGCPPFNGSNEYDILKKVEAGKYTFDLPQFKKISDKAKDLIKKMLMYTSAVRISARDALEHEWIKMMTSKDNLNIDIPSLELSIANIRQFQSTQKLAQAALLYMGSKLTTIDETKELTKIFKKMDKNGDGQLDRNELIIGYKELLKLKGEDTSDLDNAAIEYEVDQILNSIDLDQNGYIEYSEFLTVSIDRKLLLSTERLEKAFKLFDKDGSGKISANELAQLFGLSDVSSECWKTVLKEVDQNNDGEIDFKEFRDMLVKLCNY

[8] = antimalarial activity against Dd2 strain (AID 2302;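 active means growth inhibition above 50% at the single 2 µM test dose, taken to imply half-maximal potency below 2 µM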); settings: P. falciparum Dd2 in RBCs, LDH growth readout, 72 h; at 2 µM; active compounds read high

With `CNC(=O)c1ccc(/C=C/C(=O)N2CCc3ccc(-c4ccccc4)cc3C2c2cccc(C(F)(F)F)c2)cc1` (stereo not given) the inhibition [1] was 9%, the inhibition [2] was 5% and the growth inhibition [3] was 91% (active). For the same compound, the outcome [4] was “inactive”, the outcome [5] was “inactive” and the outcome [6] was “inactive”. The outcome [7] was “inactive”.

In the case of `N#Cc1cc(N(CCCOc2cccc(OC(F)(F)F)c2)Cc2ccccc2C(F)(F)F)ccc1C(F)(F)F`, the inhibition [1] is reported as 2%, the inhibition [2] is reported as 0% and the growth inhibition [3] is reported as 94% (active). The outcome [4] was “inactive”, the outcome [5] was “inactive” and the outcome [6] was “inactive”. The outcome [7] was “inactive”.

With `CCn1c(-c2nonc2N)nc2c(-c3cccc(NC(=O)NCc4ccccc4)c3)ncc(OCCCN)c21` the inhibition [1] was 5%, the inhibition [2] was -7% and the growth inhibition [3] was 99% (active). For the same compound, the outcome [4] was “inactive”, the outcome [5] was “inactive” and the outcome [6] was “inactive”. The outcome [7] was “inactive”.

With `Cc1ccccc1Oc1ccc(Nc2ccnc(Nc3cccc(C(N)=O)c3)n2)cc1C(F)(F)F` the inhibition [1] was 9%, the inhibition [2] was -1% and the growth inhibition [3] was 81% (active). The outcome [4] was “inactive”, the outcome [5] was “inactive” and the outcome [6] was “inactive”. For the same compound, the outcome [7] was “inactive”.

With `S=C(Nc1ccc(Cl)cc1)Nc1ccc(Nc2ccccc2)cc1` the inhibition [1] was 14%, the inhibition [2] was -4% and the growth inhibition [3] was 84% (active). The outcome [4] was “inactive”, the outcome [5] was “inactive” and the outcome [6] was “inactive”. For the same compound, the outcome [7] was “inactive”.

For `O=C(Nc1nccs1)c1sc2ccccc2c1O`, the inhibition [1] was -2%, the inhibition [2] was -1% and the growth inhibition [3] was 96% (active). For the same compound, the outcome [4] was “inactive”, the outcome [5] was “inactive” and the outcome [6] was “inactive”. The outcome [7] was “inactive”.

With `Cc1ccc(Nc2c3ccccc3nc3ccc(C)cc23)cc1` the inhibition [1] was 26%, the inhibition [2] was -2% and the growth inhibition [3] was 88% (active). For the same compound, the outcome [4] was “inactive”, the outcome [5] was “inactive” and the outcome [6] was “inactive”. The outcome [7] was “inactive”.

For `C=CCOc1cc(Cc2cnc(N)nc2N)cc(OC)c1OC`, the inhibition [1] was -14%, the inhibition [2] was 2% and the growth inhibition [3] was 81% (active). For the same compound, the outcome [4] was “inactive”, the outcome [5] was “inactive” and the outcome [6] was “inactive”. The outcome [7] was “inactive”.

With `O=C(c1ccccc1)N1CCC[C@](CCCN2CCN(c3ccccc3O)CC2)(c2ccc(Cl)c(Cl)c2)C1` the inhibition [1] was 16%, the inhibition [2] was -3% and the growth inhibition [3] was 80% (active). For the same compound, the outcome [4] was “inactive”, the outcome [5] was “inactive” and the outcome [6] was “inactive”. For the same compound, the outcome [7] was “inactive”.

For `O=C(Nc1cccc(Cl)c1)c1cc2ccccc2cc1O`, the inhibition [1] was 4%, the inhibition [2] was -8% and the growth inhibition [3] was 97% (active). For the same compound, the outcome [4] was “inactive”, the outcome [5] was “inactive” and the outcome [6] was “inactive”. For the same compound, the outcome [7] was “inactive”.

For `COc1cc(CCNCC(O)c2ccc([N+](=O)[O-])c(OCc3ccccc3)c2)cc(OC)c1OC` (stereo not given), the inhibition [1] was 11%, the inhibition [2] was -3% and the growth inhibition [3] was 98% (active). The outcome [4] was “inactive”, the outcome [5] was “inactive” and the outcome [6] was “inactive”. For the same compound, the outcome [7] was “inactive”.

For `CC(C)(C)c1cc(Cl)cc(C(=O)Nc2cc([N+](=O)[O-])ccc2Cl)c1O`, the inhibition [1] was 79% (active), the inhibition [2] was 2% and the growth inhibition [3] was 91% (active). For the same compound, the outcome [4] was “inactive”, the outcome [5] was “inactive” and the outcome [6] was “inactive”. The outcome [7] was “inactive”.

For `COc1ccc(CNC(=O)Nc2cccc(-c3csc(N=C(N)N)n3)c2)cc1`, the inhibition [1] was 8%, the inhibition [2] was 1% and the growth inhibition [3] was 80% (active). For the same compound, the outcome [4] was “inactive”, the outcome [5] was “inactive” and the outcome [6] was “inactive”. For the same compound, the outcome [7] was “inactive”.

With `NC(=O)c1sc(-n2cnc3ccc(C(=O)NCCN4CCOCC4)cc32)cc1OCc1ccccc1C(F)(F)F` the inhibition [1] was -15%, the inhibition [2] was 1% and the growth inhibition [3] was 81% (active). For the same compound, the outcome [4] was “inactive”, the outcome [5] was “inactive” and the outcome [6] was “inactive”. For the same compound, the outcome [7] was “inactive”.

In the case of `N=C1SC(=Cc2cn[nH]c2-c2ccc(F)cc2)C(=O)N1c1nccs1`, the inhibition [1] is reported as 28%, the inhibition [2] is reported as -3% and the growth inhibition [3] is reported as 91% (active). The outcome [4] was “inactive”, the outcome [5] was “inactive” and the outcome [6] was “inactive”. For the same compound, the outcome [7] was “inactive”.

For `Oc1ccc(CNCC2CCN(CC3CCCCC3)CC2)cc1`, the inhibition [1] was 9%, the inhibition [2] was -1% and the growth inhibition [3] was 82% (active). The outcome [4] was “inactive”, the outcome [5] was “inactive” and the outcome [6] was “inactive”. The outcome [7] was “inactive”.

In the case of `CC(Sc1n[nH]c(-c2ccccc2Br)n1)C(=O)Nc1ccc(F)cc1` (stereo not given), the inhibition [1] is reported as -7%, the inhibition [2] is reported as 1% and the growth inhibition [3] is reported as 90% (active). The outcome [4] was “inactive”, the outcome [5] was “inactive” and the outcome [6] was “inactive”. The outcome [7] was “inactive”.

In the case of `c1ccc2c3c([nH]c2c1)C(c1ccc2c(c1)CCO2)N(c1ncnc(N2CCN(CCCN4CCOCC4)CC2)n1)CC3` (stereo not given), the inhibition [1] is reported as 37%, the inhibition [2] is reported as -2% and the growth inhibition [3] is reported as 80% (active). For the same compound, the outcome [4] was “inactive”, the outcome [5] was “inactive” and the outcome [6] was “inactive”. For the same compound, the outcome [7] was “inactive”.

For `N#Cc1cnc(Nc2ccc(Oc3ccccc3)cc2)nc1Nc1cccc(S(N)(=O)=O)c1`, the growth inhibition [8] was 86% (active), the inhibition [1] was 74% (active) and the inhibition [2] was 3%. The growth inhibition [3] was 96% (active), the outcome [4] was “inactive” and the outcome [6] was “inactive”. The outcome [7] was “inactive”.

With `Cc1nc2ccccc2n1C1C[C@H]2CC[C@@H](C1)N2CCC1(c2ccccc2)CCN(C(=O)Nc2ccc(C(F)(F)F)cc2)CC1` (stereo not given in full) the inhibition [2] was -2%, the outcome [4] was “inactive” and the outcome [5] was “inactive”. The outcome [6] was “inactive” and the outcome [7] was “inactive”.

With `CCN(CC)CCCN(C(=O)Nc1cc(F)cc(F)c1)c1nc(-c2ccc(F)cc2)cs1` the inhibition [1] was 27%, the inhibition [2] was 0% and the growth inhibition [3] was 82% (active). For the same compound, the outcome [4] was “inactive”, the outcome [5] was “inactive” and the outcome [6] was “inactive”. For the same compound, the outcome [7] was “inactive”.

With `CCCN1CCN(CCNc2c3ccccc3nc3ccccc23)CC1` the inhibition [1] was 13%, the inhibition [2] was 3% and the growth inhibition [3] was 88% (active). The outcome [4] was “inactive”, the outcome [5] was “inactive” and the outcome [6] was “inactive”. The outcome [7] was “inactive”.

In the case of `O=C(CN1C(=O)CC1S(=O)(=O)Cc1ccco1)NCCCCCCc1ccc(F)cc1` (stereo not given), the inhibition [1] is reported as -2%, the inhibition [2] is reported as -4% and the growth inhibition [3] is reported as 95% (active). The outcome [4] was “inactive”, the outcome [5] was “inactive” and the outcome [6] was “inactive”. For the same compound, the outcome [7] was “inactive”.

In the case of `Clc1cccc(C=NNc2ccnc3cc(Cl)ccc23)c1`, the inhibition [2] is reported as -4%, the outcome [4] is reported as “inactive” and the outcome [5] is reported as “inactive”. The outcome [6] was “inactive” and the outcome [7] was “inactive”.

In the case of `Cc1ccccc1Cn1ccc2c3c(N)nc(N)nc3ccc21`, the inhibition [2] is reported as -4%, the growth inhibition [3] is reported as 100% (active) and the outcome [4] is reported as “inactive”. For the same compound, the outcome [5] was “inactive”, the outcome [6] was “inactive” and the outcome [7] was “inactive”.

In the case of `O=c1c2cccnc2sn1-c1ccccc1`, the inhibition [2] is reported as 0%, the outcome [4] is reported as “inactive” and the outcome [5] is reported as “inactive”. For the same compound, the outcome [6] was “inactive” and the outcome [7] was “inactive”.
